RecA intein inh: Mtb RecA intein splicing inhibition | cell-free RecA intein splicing, fluorescence | inhibition, % (concentration not given with the values) | 290,000 compounds, 0.75% hits; in the data active means inhibition above about 30%;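 further: 0% = vehicle wells and 100% = reference inhibitor control wells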
Target sequence (P9WHJ3 whole entry, looked up): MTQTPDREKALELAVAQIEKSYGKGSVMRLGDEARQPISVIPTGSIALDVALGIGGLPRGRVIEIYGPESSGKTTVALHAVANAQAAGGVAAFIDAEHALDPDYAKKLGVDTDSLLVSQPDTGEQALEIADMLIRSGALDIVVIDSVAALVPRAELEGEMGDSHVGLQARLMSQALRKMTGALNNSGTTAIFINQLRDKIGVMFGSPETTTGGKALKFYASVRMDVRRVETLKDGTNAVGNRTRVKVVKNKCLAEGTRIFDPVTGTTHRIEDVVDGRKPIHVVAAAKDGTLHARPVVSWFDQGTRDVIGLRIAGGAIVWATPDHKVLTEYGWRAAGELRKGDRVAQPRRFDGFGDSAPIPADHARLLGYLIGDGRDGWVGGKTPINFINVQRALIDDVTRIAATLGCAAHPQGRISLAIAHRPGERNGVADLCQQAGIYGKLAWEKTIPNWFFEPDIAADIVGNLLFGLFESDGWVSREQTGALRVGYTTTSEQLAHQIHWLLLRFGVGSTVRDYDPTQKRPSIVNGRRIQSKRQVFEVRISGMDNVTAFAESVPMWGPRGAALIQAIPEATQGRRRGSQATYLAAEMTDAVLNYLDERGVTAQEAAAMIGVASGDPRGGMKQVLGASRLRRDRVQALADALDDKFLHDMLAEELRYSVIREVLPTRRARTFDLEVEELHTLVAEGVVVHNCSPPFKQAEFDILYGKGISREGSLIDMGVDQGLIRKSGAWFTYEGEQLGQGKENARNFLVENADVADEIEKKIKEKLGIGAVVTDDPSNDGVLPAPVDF
UGM FP inh: Mtb UDP-galactopyranose mutase inhibition | purified UGM, fluorescence polarization probe displacement | 320,000 compounds, 0.06% hits | P9WIQ1 | inhibition, % at 10 µM | AID 504406; in the data active means inhibition above about 10%, passing the limit was not always enough
Mtb bLac sens: beta-lactam sensitization of Mtb H37Rv. 330,000 compounds, 0.27% hits. M. tuberculosis H37Rv growth with meropenem, percent inhibition. inhibition, % at 25 µM;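 further: growth measured after seven days incubation then overnight dye step; 0% = bacteria only wells and 100% = bacteria with antibiotic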
SSB-PriA inh: K. pneumoniae PriA-SSBct interaction inhibition | AID 1272365 | 430,000 compounds, 0.6% hits | inhibition, % at 33 µM | AlphaScreen SSBct-PriA binding, biotinylated peptide; in the data active means inhibition mostly above about 37%, no sharp cut-off; inactive means mostly below about 20%;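 further: plate controls were negative control peptide for no effect and reference peptide for full effect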
Rv3671c inh: Rv3671c (M. tuberculosis) protease inhibition; inhibition, % at 5.96 µM; 320,000 compounds, 0.048% hits; P9WHR9; in the data active means inhibition above about 38%;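 further: extracellular domain of Rv3671c used as enzyme; 0% = enzyme with DMSO and 100% = no enzyme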
GFP chromophore: counter-screen GFP chromophore formation inhibition; shares compounds with RecA intein inh; cell-free GFP chromophore formation, fluorescence; EC50, µM; 2,100 compounds, 83% hits; AID 434968
An asterisk follows results filed as active; x = not tested or not shown. Compounds with a hit are over-represented: about 1.1% of the library has one in this group of screens. Unless noted, how the calls were made is not given here.

SMILES	RecA intein inh	UGM FP inh	Mtb bLac sens	SSB-PriA inh	Rv3671c inh	GFP chromophore
Cc1c(C(=O)NCC(c2cccc3ccccc23)N2CCOCC2)cccc1[N+](=O)[O-] (stereo unspecified)	x	x	x	2	x	x
O=C(NCCn1ccc(-c2ccncc2)n1)C1(c2ccccc2)CCOCC1	x	x	x	-10	x	x
c1ccc(-c2ccc(C3CCCN3)cc2)cc1 (stereo unspecified)	90*	0	2	0	-1	>38
CC(=NNS(=O)(=O)c1ccc(Cl)cc1)c1ccc(O)cc1	x	x	x	-8	x	x
COC(=O)c1cccc(N2C(=O)C(Cl)=C(N3CCOCC3)C2=O)c1	68*	1	97	-6	-5	5.2*
O=C(COc1coc(CN2CCN(c3ccc(F)cc3)CC2)cc1=O)Nc1ccccc1	0	-3	-3	-5	2	x
C(=N\Nc1nncc2ccccc12)/c1ccccn1	38*	-2	7	x	-6	10*
CCOC(=O)CSc1nnc(CNC(=O)C23CC4CC(CC(C4)C2)C3)n1Cc1ccccc1	x	x	x	-4	x	x
CSc1ccc(C(c2c(C)[nH][nH]c2=O)c2c(C)[nH][nH]c2=O)cc1	98*	2	7	3	-17	0.57*
Cc1cccc(CSc2nc3c(c(-c4cccs4)c2C#N)CN(C)CC3)c1	61*	2	100	-1	7	25*
Oc1c(C=NCc2ccc(F)cc2)[nH]c2ccc(Br)c(Cl)c12	43*	3	-7	x	-7	6.1*
N#CC1=C(N)C(C#N)(C#N)C(c2cccnc2)C2CN(C(=O)OCc3ccccc3)CC=C12 (stereo unspecified)	45*	2	-10	-7	-1	4.4*
Nc1ccc2c(c1)C(=O)C(=O)c1ccccc1-2	97*	1	100	14	-122	5.1*
CCOC(=O)c1c(C)c(C(=O)Nc2ccccc2)c(C)n1CC	3	0	15	-8	5	x
CC(=O)Nc1ccc(NC(=O)CSc2ncc(C(=O)Nc3ccc(Cl)cc3)c(=O)n2C)cc1	23	2	-3	-12	2	x
COC(=O)Cc1[nH]nc2c1C1(CCSCC1)C(C#N)=C(N)O2	66*	0	4	-13	5	17*
COc1ccc(/C=C2\SC(=S)N(CCC(=O)Nc3cccc(O)c3)C2=O)cc1OC	2	1	-3	-10	-42	x
Cc1[nH]n(-c2ccccc2)c(=O)c1C(c1cccc([N+](=O)[O-])c1O)c1c(C)[nH]n(-c2ccccc2)c1=O	93*	0	1	27	-198	1.3*
O=C(c1cccs1)N1CCN(c2ccc(-c3ccncc3)nn2)CC1	x	x	x	-2	x	x
O=[N+]([O-])c1cc([N+](=O)[O-])c2oc(-c3ccccc3)c(Br)c2c1O	30*	x	x	10	x	>38
Cc1[nH]n(-c2ccccc2)c(=O)c1C(c1cccc([N+](=O)[O-])c1)c1c(C)[nH]n(-c2ccccc2)c1=O	85*	-2	6	22	-50	4.8*
COc1ccccc1C(c1c(O)cc(C)[nH]c1=O)c1c(O)cc(C)[nH]c1=O	x	x	x	-7	x	x
Nc1ccccc1S(=O)(=O)NC1=NCCCCC1	30*	1	4	-8	2	>38
O=C(NCCCn1ccnc1)Nc1ccc(F)c(Cl)c1	x	x	x	43	x	x
Cn1c(=O)oc2ccc(S(=O)(=O)N(Cc3ccsc3)C3CC3)cc21	x	x	x	-8	x	x
SMILES	RecA intein inh	UGM FP inh	Mtb bLac sens	SSB-PriA inh	Rv3671c inh	GFP chromophore
O=C(NN1C(=O)/C(=C/c2ccc(O)c([N+](=O)[O-])c2)SC1=S)c1ccccc1Cl	17	2	-4	13	-10	x
O=[N+]([O-])c1cc([N+](=O)[O-])c(Oc2cccc3c2CCCC3)cc1NN1CCCCC1	x	x	x	-5	x	x
O=C(CN1CCC(Cn2c(COc3ccccc3)nc3ccccc32)CC1)Nc1nncs1	x	x	x	-9	x	x
CCCn1c(C(C)NC(=O)c2ccc(OC)c(OC)c2)nc2ccccc21 (stereo unspecified)	x	x	x	-2	x	x
CCOC(=O)Nc1nc(CC(=O)NCCC2=CCCCC2)cs1	x	x	x	-6	x	x
Cc1nn(-c2ccccc2)c2c1C1(C(=O)Nc3ccccc31)C(C#N)=C(N)O2 (stereo unspecified)	x	x	x	2	x	x
O=C(Nc1ccccc1)C1=C(c2ccccc2)S(=O)(=O)CCS1(=O)=O	94*	x	x	-14	x	1.5*
COc1cc2[nH]c(=O)n(C3CCCCC3)c(=O)c2cc1OC	0	1	8	-13	10	x
O=C(/C=C/c1cccs1)Nc1ccc(S(=O)(=O)N2CCCCCC2)cc1	x	x	x	9	x	x
CCC1C(=O)N(c2nc(C)cc(C)n2)N=C1C (stereo unspecified)	67*	2	-4	-14	-4	20*
Cc1ccccc1OCC(=O)Nc1ccc2c(c1)N(C)C(=O)C(C)(C)CO2	x	x	x	19	x	x
CC(=O)NCCc1nc2ccccc2n1Cc1ccc(Cl)cc1	3	-1	-1	-2	-4	x
C=CCOC(=O)C1=C(C)NC(=O)NC1c1ccc(OC(=O)c2ccco2)c(OC)c1 (stereo unspecified)	31*	2	-5	-1	-10	>38
O=[N+]([O-])c1ccc(Sc2cccc[n+]2[O-])c2nonc12	45*	x	x	x	x	19*
COc1ccc(Br)cc1CNc1ccc(O)cc1	x	0	12	38	-20	x
O=c1[nH]cc(O)c(=O)[nH]1	89*	2	-11	-2	5	15*
Cc1cc(C)nc(N2N=C(C(C)(C)C)CC2=O)n1	40*	-2	30	-20	-9	34*
CC(C)(C)OC(=O)N/N=C\c1ccc(OC(=O)c2ccco2)cc1	43*	0	26	x	9	>38
O=C(c1c[nH]c(C(=O)C(Cl)(Cl)Cl)c1)c1ccccc1Br	51*	3	4	-11	-3	26*
O=C(CCc1ccccc1)Nc1ccnn1C1CCN(C/C=C/c2ccccc2)CC1	0	2	6	-3	-2	x
NNc1ccc2c(C(F)(F)F)cc(C(F)(F)F)nc2n1	-8	2	-2	10	3	x
COC(CNC(=O)c1ccc2c3c(onc13)-c1ccccc1C2=O)OC	53*	27*	3	12	-44	20*
CCc1ccc(NC(=O)c2nc(S(=O)(=O)Cc3ccccc3)ncc2Cl)cc1	39*	-2	-5	x	-17	2.2*
COc1ccc(/C=C/C(=O)N2CCN(Cc3nc(-c4ccc(F)cc4)cs3)CC2)cc1OC	x	x	x	13	x	x
O=C(OCn1ncc(Cl)c(Cl)c1=O)c1ccc(F)cc1	75*	1	100	x	-12	8.1*
SMILES	RecA intein inh	UGM FP inh	Mtb bLac sens	SSB-PriA inh	Rv3671c inh	GFP chromophore
O=C(O)c1cccc2c(C=NNc3ccccn3)c[nH]c12	x	x	x	5	x	x
Cc1cccn2c(=O)c3cc(C#N)c(=NC(=O)c4cccs4)n(CCCOC(C)C)c3nc12	-344	2	2	-6	-1	x
CN(C(=O)C(Cl)Cl)c1ccc(OC(=O)c2ccco2)cc1	36*	-1	6	-1	1	>38
O=C(NC1C(=O)NNC1c1ccc(Cl)cc1)c1ccc(F)cc1 (stereo unspecified)	70*	2	-10	0	-15	30*
O=c1cnn(Cc2ccc(F)cc2)c2ccccc12	-2	-2	-1	4	-4	x
O=C(NCCCS(=O)(=O)N1CCN(c2ncccn2)CC1)c1ccc(S(=O)(=O)N2CCOCC2)cc1	x	x	x	-19	x	x
